Shown is part of a subset that was picked to be rich in hits.
DUSP3 inh: VHR1 (DUSP3) phosphatase inhibition; P51452; recombinant VHR phosphatase, colorimetric substrate read-out; inhibition, % at 20 µM; hit rate 0.7% among 50,000; in the data active = inhibition above about 60%
Target sequence (P51452 whole entry, looked up): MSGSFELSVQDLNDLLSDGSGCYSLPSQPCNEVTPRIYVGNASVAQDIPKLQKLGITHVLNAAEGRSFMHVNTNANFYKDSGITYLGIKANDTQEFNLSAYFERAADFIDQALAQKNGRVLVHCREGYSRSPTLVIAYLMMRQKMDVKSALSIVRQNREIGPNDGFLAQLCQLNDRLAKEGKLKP
* marks the source's active call; other numbers are inactive results.

`Oc1cccc(/C=N/Nc2cc(N3CCCCC3)nc(N3CCCCC3)n2)c1` gave DUSP3 inh -2.3.
For O=C1NC(=S)N(c2cccc(Br)c2)C(=O)/C1=C/C=C/c1ccccc1 the results were DUSP3 inh 69.2*.
Screening O=C(Nc1nc(-c2ccc(Cl)cc2)cs1)C1CCCC1 returned DUSP3 inh 13.9.
Screening Cc1cccc(COc2ccc3c(c2)oc(=O)c2ccccc23)c1 returned DUSP3 inh 96.0*.
O=C1c2ccc(-c3nc4ccccc4c(=O)o3)cc2C(=O)N1c1ccc(-c2ccc([N+](=O)[O-])cc2)cc1 was read as DUSP3 inh -18.6.
Screening CCOC(=O)c1c(NC(=O)COc2ccc(Cl)cc2)sc2c1CCN(C(=O)OCC)C2 returned DUSP3 inh 6.1.
For COc1ccc(Oc2ccc(Oc3ccc(OC)cc3)cc2)cc1 the results were DUSP3 inh -9.1.
O=C(Nc1ccc(Cl)cc1Cl)C1CC(=O)N(c2ccc(Br)cc2)C1 (centres undefined) was read as DUSP3 inh 3.1.
Fc1ccc(NC(=S)Nc2cccc3ccccc23)cc1 was read as DUSP3 inh 31.7.
`CC(=O)NC1=NC(=O)/C(=C\c2ccc(-c3ccc(C(=O)O)cc3)o2)S1` gave DUSP3 inh 6.6.
CCN1C(=O)/C(=C/c2cccc(OC)c2OC)C(=O)NC1=S was read as DUSP3 inh 24.2.
CCn1c(SCCc2ccccc2)nc2ccccc2c1=O was read as DUSP3 inh -5.4.
For COC(=O)c1c(C)oc2ccc(OC(=O)N3CCOCC3)cc12 the results were DUSP3 inh -3.3.
Screening COc1cc(/C=N/N2C(=O)C3C4C=CC(C4)C3C2=O)cc(I)c1OC (centres undefined) returned DUSP3 inh -10.5.
For CN(c1ccccc1)S(=O)(=O)c1ccc(F)cc1 the results were DUSP3 inh -11.2.
CCOC(=O)C1=C(O)/C(=C/c2ccc(-c3ccccc3)cc2)SC1=Nc1ccc(OC)cc1 was read as DUSP3 inh 114.6*.
Screening COc1ccc(OC)c(/C=C2/SC(NC(C)=O)=NC2=O)c1 returned DUSP3 inh 30.6.
For COc1cc(/C=N\NC(=O)c2ccc(Br)cc2)ccc1OC(=O)c1cccc2ccccc12 the results were DUSP3 inh -9.5.
For CCN(CC)C(=O)c1sc(NC(=O)COc2ccc3ccccc3c2)c(C(=O)OC(C)C)c1C the results were DUSP3 inh 0.9.
Screening Cc1cccn2c(=O)c(/C=N/NC(=O)c3ccccc3O)c(N3CCCCC3)nc12 returned DUSP3 inh -10.7.
For Cc1ccc(CC2C(=O)N(c3cccc(Cl)c3C)C(=O)C2C)cc1 (centres undefined) the results were DUSP3 inh -5.4.
`Cc1ccc(/C=C(\C#N)c2nc(-c3cccc(Br)c3)cs2)o1` gave DUSP3 inh 88.0*.
`COc1ccc(S(=O)(=O)Nc2nc3ccccc3s2)cc1[N+](=O)[O-]` gave DUSP3 inh 11.7.
`O=C1NC(=S)N(c2ccc(Br)cc2)C(=O)/C1=C\c1ccc(-c2ccc([N+](=O)[O-])cc2)o1` gave DUSP3 inh 14.2.
CSc1ccc(C2Nc3ccccc3NC3=C2C(=O)CC(c2ccc4c(c2)OCO4)C3)cc1 (centres undefined) was read as DUSP3 inh -12.6.
COc1ccc(N2C(=O)/C(=C/c3ccc(I)o3)C(=O)NC2=S)cc1 was read as DUSP3 inh 91.6*.

Bioassay records: PubChem, Sanford-Burnham Center for Chemical Genomics
